Data on 20 molecules can be found in ChEMBL document CHEMBL1961873, “Compounds: GSK PKIS; Assays: Nanosyn kinase panel” (2012).

For experiment [1], the target named is Serine/threonine-protein kinase 26 (Homo sapiens) (UniProt Q9P289). The following applies: at 1 µM.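 Note: mean inhibition of MST4 kinase activity, reported from the GSK PKIS inhibitor-set screening panel.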
Experiment [2] deals with Serine/threonine-protein kinase PAK 1 (Homo sapiens) (UniProt Q13153). To be noted: at 0.1 µM.
Experiment [3] has the same target. The following applies: at 1 µM.
In experiment [4] the target is Serine/threonine-protein kinase PAK 2 (Homo sapiens) (UniProt Q13177). The following applies: at 0.1 µM.
Experiment [5] has the same target. The following applies: at 1 µM.
In experiment [6] the target is Serine/threonine-protein kinase PAK 3 (Homo sapiens) (UniProt O75914). To be noted: at 0.1 µM.
Experiment [7] has the same target. To be noted: at 1 µM.
Experiment [8] concerns the target Serine/threonine-protein kinase PAK 5 (Homo sapiens) (UniProt Q9P286). To be noted: at 0.1 µM.
The target is the same in experiment [9]. To be noted: at 1 µM.
For experiment [10], the target named is Serine/threonine-protein kinase PAK 6 (Homo sapiens) (UniProt Q9NQU5). To be noted: at 0.1 µM.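 Note: mean PAK6 inhibition reported from the GSK PKIS screen.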
Serine/threonine-protein kinase PAK 6 (Homo sapiens), sequence (Q9NQU5 whole entry, looked up): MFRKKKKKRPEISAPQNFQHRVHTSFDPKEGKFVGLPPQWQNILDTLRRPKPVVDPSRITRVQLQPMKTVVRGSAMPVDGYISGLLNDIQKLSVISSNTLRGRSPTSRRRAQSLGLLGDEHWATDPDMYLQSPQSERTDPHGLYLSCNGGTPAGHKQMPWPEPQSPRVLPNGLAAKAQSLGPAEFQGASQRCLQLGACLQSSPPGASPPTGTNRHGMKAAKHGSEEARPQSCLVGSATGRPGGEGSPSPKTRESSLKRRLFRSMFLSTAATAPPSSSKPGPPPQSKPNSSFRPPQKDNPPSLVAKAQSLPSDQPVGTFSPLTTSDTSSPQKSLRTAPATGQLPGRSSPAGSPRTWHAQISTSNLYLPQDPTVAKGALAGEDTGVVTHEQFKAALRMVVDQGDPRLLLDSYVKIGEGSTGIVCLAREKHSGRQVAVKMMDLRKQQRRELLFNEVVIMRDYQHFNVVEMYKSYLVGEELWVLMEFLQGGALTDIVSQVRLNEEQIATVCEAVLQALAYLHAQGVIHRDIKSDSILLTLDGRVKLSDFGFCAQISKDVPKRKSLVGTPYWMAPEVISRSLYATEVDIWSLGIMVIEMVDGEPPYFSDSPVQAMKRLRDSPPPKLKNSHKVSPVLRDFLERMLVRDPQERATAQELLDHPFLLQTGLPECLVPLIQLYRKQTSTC

Serine/threonine-protein kinase PAK 1 (Homo sapiens), sequence (Q13153 whole entry): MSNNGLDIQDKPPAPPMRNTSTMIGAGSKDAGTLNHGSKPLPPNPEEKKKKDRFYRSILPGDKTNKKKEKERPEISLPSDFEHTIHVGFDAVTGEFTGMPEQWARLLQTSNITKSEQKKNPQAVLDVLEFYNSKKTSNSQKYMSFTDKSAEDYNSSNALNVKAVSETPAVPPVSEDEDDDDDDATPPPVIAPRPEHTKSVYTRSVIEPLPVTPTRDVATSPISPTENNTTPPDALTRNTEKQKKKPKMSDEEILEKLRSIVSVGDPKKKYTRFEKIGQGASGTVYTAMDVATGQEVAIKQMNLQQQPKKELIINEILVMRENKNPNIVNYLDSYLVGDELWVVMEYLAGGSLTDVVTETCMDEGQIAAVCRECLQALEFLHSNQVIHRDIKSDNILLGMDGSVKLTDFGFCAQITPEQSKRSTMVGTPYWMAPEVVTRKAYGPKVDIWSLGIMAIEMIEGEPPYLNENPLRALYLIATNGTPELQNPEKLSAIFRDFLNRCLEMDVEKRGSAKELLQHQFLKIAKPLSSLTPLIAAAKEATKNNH
Serine/threonine-protein kinase PAK 3 (Homo sapiens), sequence (O75914 whole entry, looked up): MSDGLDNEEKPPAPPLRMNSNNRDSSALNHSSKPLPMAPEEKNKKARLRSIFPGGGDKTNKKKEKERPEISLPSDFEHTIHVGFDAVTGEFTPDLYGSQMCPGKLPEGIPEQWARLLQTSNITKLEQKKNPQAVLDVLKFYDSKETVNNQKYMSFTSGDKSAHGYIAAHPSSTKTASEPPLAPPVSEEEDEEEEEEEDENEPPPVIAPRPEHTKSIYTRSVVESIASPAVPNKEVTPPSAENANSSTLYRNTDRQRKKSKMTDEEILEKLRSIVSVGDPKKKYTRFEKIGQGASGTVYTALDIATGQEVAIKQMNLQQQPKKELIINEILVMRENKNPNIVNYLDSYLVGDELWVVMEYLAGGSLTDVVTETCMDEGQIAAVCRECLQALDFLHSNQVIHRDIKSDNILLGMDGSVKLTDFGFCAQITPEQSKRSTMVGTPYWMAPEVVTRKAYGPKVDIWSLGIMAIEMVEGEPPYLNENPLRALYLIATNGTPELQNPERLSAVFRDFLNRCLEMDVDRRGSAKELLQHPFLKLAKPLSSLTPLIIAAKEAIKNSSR
Serine/threonine-protein kinase PAK 5 (Homo sapiens), sequence (Q9P286 whole entry, looked up): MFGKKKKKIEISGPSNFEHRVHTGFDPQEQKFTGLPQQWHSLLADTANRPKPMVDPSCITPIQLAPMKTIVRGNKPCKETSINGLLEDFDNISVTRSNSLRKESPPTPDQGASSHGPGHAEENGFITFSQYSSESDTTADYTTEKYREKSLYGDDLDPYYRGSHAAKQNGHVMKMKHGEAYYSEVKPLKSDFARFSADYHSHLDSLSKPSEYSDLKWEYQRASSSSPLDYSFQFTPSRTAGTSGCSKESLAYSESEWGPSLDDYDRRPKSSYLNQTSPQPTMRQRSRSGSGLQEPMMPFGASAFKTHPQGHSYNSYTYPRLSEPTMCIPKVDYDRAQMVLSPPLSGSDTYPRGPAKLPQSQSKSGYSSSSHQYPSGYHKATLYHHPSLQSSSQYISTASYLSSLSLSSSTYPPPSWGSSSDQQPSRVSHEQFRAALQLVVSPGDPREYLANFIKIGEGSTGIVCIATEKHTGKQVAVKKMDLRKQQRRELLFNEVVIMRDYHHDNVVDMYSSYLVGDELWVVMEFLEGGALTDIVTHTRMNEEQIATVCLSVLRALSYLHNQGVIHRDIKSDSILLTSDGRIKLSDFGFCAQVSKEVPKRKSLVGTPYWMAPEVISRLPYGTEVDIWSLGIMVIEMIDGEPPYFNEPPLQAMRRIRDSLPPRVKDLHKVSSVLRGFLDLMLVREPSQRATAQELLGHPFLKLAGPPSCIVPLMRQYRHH
Serine/threonine-protein kinase 26 (Homo sapiens), sequence (Q9P289 2-416 limits assumed): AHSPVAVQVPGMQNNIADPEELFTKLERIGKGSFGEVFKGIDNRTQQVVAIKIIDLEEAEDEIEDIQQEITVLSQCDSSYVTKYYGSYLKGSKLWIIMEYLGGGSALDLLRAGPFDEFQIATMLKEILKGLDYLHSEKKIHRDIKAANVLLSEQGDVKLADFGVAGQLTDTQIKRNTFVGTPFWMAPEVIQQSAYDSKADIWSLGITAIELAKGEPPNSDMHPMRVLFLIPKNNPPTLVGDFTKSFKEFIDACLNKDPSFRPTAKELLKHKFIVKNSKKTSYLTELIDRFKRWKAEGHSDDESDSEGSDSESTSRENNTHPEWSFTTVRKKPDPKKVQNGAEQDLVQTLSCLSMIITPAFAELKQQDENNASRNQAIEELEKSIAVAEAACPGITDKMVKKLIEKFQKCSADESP
Serine/threonine-protein kinase PAK 2 (Homo sapiens), sequence (Q13177 whole entry): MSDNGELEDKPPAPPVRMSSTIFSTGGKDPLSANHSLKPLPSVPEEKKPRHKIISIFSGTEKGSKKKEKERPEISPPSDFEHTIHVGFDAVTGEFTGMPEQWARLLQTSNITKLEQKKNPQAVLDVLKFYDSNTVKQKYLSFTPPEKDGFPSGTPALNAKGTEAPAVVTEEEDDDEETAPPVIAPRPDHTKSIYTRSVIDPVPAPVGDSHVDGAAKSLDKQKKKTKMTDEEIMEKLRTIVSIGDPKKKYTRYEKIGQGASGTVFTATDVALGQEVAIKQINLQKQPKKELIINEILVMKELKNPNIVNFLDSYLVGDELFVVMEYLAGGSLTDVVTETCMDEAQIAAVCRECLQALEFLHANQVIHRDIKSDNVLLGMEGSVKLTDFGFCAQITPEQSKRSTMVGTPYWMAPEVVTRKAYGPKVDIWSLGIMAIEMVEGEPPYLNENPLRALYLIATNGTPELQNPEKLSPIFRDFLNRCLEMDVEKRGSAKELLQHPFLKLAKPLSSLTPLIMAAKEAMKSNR

`Cc1cc(O)cc(C)c1/C=C/c1cncc(-c2nn[nH]n2)c1`: the inhibition amounted to 0.45% in experiment [1]; 6.83% in [2]; 7.1% in experiment [3]; 2.28% in experiment [4]; 2.67% in experiment [5]; 4.55% in experiment [6]. Further, the inhibition is 5.43% in experiment [7], 1.47% in experiment [8], -1.45% in [9] and 7.17% in experiment [10].
Consider `COc1cc(C=NNc2ncnc3c2cnn3-c2ccccc2)ccc1O`, for which the inhibition in [1] was determined as 13.3%; in [2], 4.14%; in experiment [3] it was 5.41%; in experiment [4], 2.39%; in [5], 1.53%; in experiment [6] it was 2.39%. Further, the inhibition in experiment [7] is 2.83%; in experiment [8] it was -3.08%; in [9], 0.18%; in experiment [10], 5.73%.
Turning to `CCn1c(-c2nonc2N)nc2ccncc21`, the inhibition in experiment [1] is 0.2%; in [2], 6.53%; in [3], 2.38%; in experiment [4], -0.38%; in experiment [5], 1.82%; in experiment [6], 0.96%. Besides, the inhibition in experiment [7] was 1.02%; in experiment [8], -6.36%; in experiment [9] it was -8.04%; in [10] it was -9.63%.
Regarding `CCCN1CCC=C(c2ccc(Nc3nc(Nc4ccccc4C(N)=O)c4cc[nH]c4n3)c(C)c2)C1`, the inhibition in [1] is -1.15%; in experiment [2], 8.77%; in experiment [3] it was 12.7%; in experiment [4] it was 2.2%; in experiment [5], 3.03%; in experiment [6], 5%. For the same molecule, the values for the inhibition in experiment [7], in experiment [8] and in [9] were 6.44%, 6.43% and 14.2%, respectively.
For `c1cnn2ncc(-c3ccnc(Nc4ccc5c(c4)OCCO5)n3)c2c1`, the inhibition is -0.78% in [1]; 3.98% in [2]; 4.56% in [3]; 4.04% in experiment [4]; 3.37% in experiment [5]; 4.71% in [6]. Besides, the inhibition was 4.73% in [7], 8.91% in experiment [8], 14.7% in experiment [9] and 2.92% in [10].
Turning to `CN(C)c1cc2c(Nc3ccc4nc(Cc5ccccc5)[nH]c4c3)ncnc2cn1`, the inhibition is -0.63% in experiment [1]; 8.36% in experiment [2]; 8.45% in experiment [3]; 2.07% in experiment [4]; 1.52% in experiment [5]; 6.44% in [6]. Also, the inhibition was 7.25% in [7], 9.58% in experiment [8], -7.55% in [9] and 7.15% in experiment [10].
On to `[O-][S+]1CCN(Cc2ccc(-c3ccc4ncnc(Nc5ccc(OCc6ccccc6)c(F)c5)c4c3)o2)CC1`, for which the inhibition is 5.46% in [1]; 1.29% in experiment [2]; 5.06% in experiment [3]; 0.28% in experiment [4]; -0.13% in experiment [5]; 1.32% in experiment [6]. The inhibition in [7] is 1.96%; in experiment [8] it was -1.94%; in [9], -2.2%; in experiment [10], 2.21%.
Regarding `COc1ccc(-c2nn3ncccc3c2-c2ccnc(Nc3ccc(Cl)c(C(F)(F)F)c3)n2)cc1`, the inhibition in experiment [1] was 0.3%; in experiment [2], 2.46%; in experiment [3] it was 0.59%; in experiment [4], -0.08%; in [5], 0.63%; in experiment [6], 2.32%. In addition, the inhibition was 2.56% in [7], 1.71% in [8], -1.65% in experiment [9] and -0.34% in experiment [10].
On to `COc1cc2ncn(-c3cc(O[C@@H](C)c4ccccc4Cl)c(C(N)=O)s3)c2cc1OC`, for which the inhibition in [1] was -7.1%; in experiment [2], 7.98%; in experiment [3], 9.51%; in experiment [4], 1.89%; in experiment [5], 2.93%; in experiment [6], 5.16%. For the same molecule, the inhibition in experiment [7] is 5.27%; in experiment [8], 2.62%; in experiment [9] it was 4.73%; in experiment [10], -0.86%.
Consider `CCCN1CCC(Oc2cc(Nc3nc(Nc4cccc(F)c4C(N)=O)c4cc[nH]c4n3)c(OC)cc2Cl)CC1`, for which the inhibition was 2.1% in experiment [1]; -3.06% in [2]; 1.83% in experiment [3]; -1.01% in [4]; -0.56% in experiment [5]; -0.46% in experiment [6]. Besides, the inhibition in experiment [7] is -0.24%; in [8] it was 6.57%; in experiment [9] it was 3.44%; in experiment [10] it was 2.36%.
Take `CC1=C(C(=O)Nc2ccc3[nH]ncc3c2)C(c2ccc(Cl)c(Cl)c2)CC(=O)N1` (configuration not stated): the inhibition in [1] is -1.05%; in experiment [2] it was 2.74%; in [3] it was 3.36%; in [4], 0.48%; in experiment [5], -0.06%; in experiment [6], 0.86%. Besides, the inhibition in experiment [7] was 0.53%; in [8], 4.97%; in experiment [9], -3.2%; in experiment [10], 6.11%.
With `CCn1c(-c2nonc2N)nc2c(C#CC(C)(C)O)nc(CN3CCCC3)cc21`, the inhibition in experiment [1] was 7.65%; in [2], 0.14%; in [3], 2.33%; in experiment [4], -2.93%; in [5] it was -0.92%; in experiment [6] it was -0.82%. Moreover, the inhibition is 0.31% in experiment [7], -4.5% in experiment [8], -1.51% in experiment [9] and 10.8% in experiment [10].
As for `CC(C)=Cc1cccc2c1/C(=N/Nc1ccc(S(N)(=O)=O)cc1)C(=O)N2`, the inhibition in experiment [1] is 35.5%; in experiment [2] it was -2.27%; in experiment [3], 1.28%; in experiment [4], 0.39%; in experiment [5], 1.15%; in experiment [6], 0.22%. The inhibition in [7] was determined as 1.61%; in experiment [8], 8.32%; in experiment [9] it was 3.26%; in experiment [10], 7.25%.
As for `CC(=O)Nc1cccc(C#Cc2cncnc2Nc2ccc(OCc3cccc(F)c3)c(Cl)c2)n1`, the inhibition in experiment [1] is 2.51%; in experiment [2], 1.24%; in [3], 0.67%; in [4], -0.89%; in experiment [5], -0.09%; in [6] it was -0.61%. For the same molecule, the inhibition was -0.35% in [7], 4.91% in experiment [8], 9.12% in experiment [9] and 10.8% in experiment [10].
For `Nc1ncnc2occ(-c3ccc(NC(=O)Nc4cccc(C(F)(F)F)c4)cc3)c12`, the inhibition in [1] was -4.13%; in [2], 6.38%; in [3], 5.2%; in [4], 1.77%; in experiment [5], 1.5%; in experiment [6], 6.37%. For the same molecule, the inhibition was 5.54% in experiment [7], 2.15% in experiment [8], 3.35% in [9] and -0.62% in experiment [10].
Turning to `COc1ccc(COc2ccc(Cc3cnc(N)nc3N)cc2OC)cc1`, the inhibition came to 0.63% in experiment [1]; 1.82% in experiment [2]; 5.79% in experiment [3]; 0.46% in experiment [4]; 0.32% in experiment [5]; 1.75% in [6]. For the same molecule, the inhibition in experiment [7] is 1.06%; in experiment [8], 0.6%; in [9], 7.84%; in experiment [10], 0.33%.
Regarding `COC(=O)Nc1nc2cc(Oc3ccc(NC(=O)Nc4cccc(C(=O)O)c4)cc3)ccc2[nH]1`, the inhibition was 3.41% in experiment [1]; 0.04% in experiment [2]; 2.31% in [3]; -0.12% in experiment [4]; -0.31% in experiment [5]; 0% in [6]. For the same molecule, the inhibition in experiment [7] was determined as 0.98%; in experiment [8], 7.82%; in experiment [9] it was 3.29%; in [10], 3.13%.
For `Cc1cccc(-c2n[nH]cc2-c2ccc3ncccc3n2)n1`, the inhibition is 2.02% in [1]; -2.12% in [2]; 3.22% in [3]; -2.02% in [4]; -0.91% in experiment [5]; 0.55% in experiment [6]. The inhibition is 1.22% in [7], -7.66% in experiment [8], -3.76% in experiment [9] and -5.68% in experiment [10].
Regarding `CNC(=O)c1cncc(/C=C/c2c(Cl)cccc2Cl)c1`, the inhibition is -0.15% in experiment [1]; 4.17% in experiment [2]; 11% in experiment [3]; 1.59% in experiment [4]; 0.88% in experiment [5]; 4.45% in experiment [6]. The inhibition in experiment [7] is 5.48%; in experiment [8], 5.92%; in [9] it was 6.55%.
In the case of `COc1ccccc1Nc1ncc(-c2ccccc2)o1`, the inhibition in experiment [1] worked out at 0.41%; in experiment [2], 10.5%; in experiment [3] it was 12.7%; in experiment [4], 1.73%; in experiment [5], 1.5%; in experiment [6], 6.21%. Further, the inhibition was 6.38% in experiment [7], -2.83% in experiment [8] and -2.65% in [9].
